Measured values taken from PubChem BioAssay AID2540 (Sanford-Burnham Center for Chemical Genomics, 2010).
Among all 330,000 compounds or so, about 4,100 (1.2%) were called active. The list comes from a sample in which actives are over-represented; it also holds similar structures and randomly drawn compounds. A number with no mark means an inactive call. Rule as the data show it: active = inhibition above about 50%; inactive = the rest.

Target: Sentrin-specific protease 8 (Homo sapiens) (UniProt Q96LD8)
Sequence (Q96LD8 whole entry, looked up): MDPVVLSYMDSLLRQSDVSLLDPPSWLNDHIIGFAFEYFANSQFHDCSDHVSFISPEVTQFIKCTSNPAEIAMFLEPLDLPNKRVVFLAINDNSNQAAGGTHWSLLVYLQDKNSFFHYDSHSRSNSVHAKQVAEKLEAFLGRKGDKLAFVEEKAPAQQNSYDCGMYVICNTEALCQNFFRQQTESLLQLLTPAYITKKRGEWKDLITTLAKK
Assay: SENP8 protease inhibitors, primary screen, biochemical, luminescence (AID 2540)
Conditions: purified SENP8, Z-RLRGG-aminoluciferin cleavage, at 10 µM, active compounds read high

| Compound | inhibition |
| --- | --- |
| O=C(c1ccc(CSc2ccccc2)cc1)N1CCCCCC1 | 64.4% (active) |
| COc1ccc(NC(=O)CNc2cc(S(=O)(=O)N3CCOCC3)ccc2N2CCOCC2)c(OC)c1 | 7.93% |
| COCC(C)NC(=O)COc1nncc2ccccc12 (stereo not drawn) | -1.01% |
| N#Cc1ccccc1NC(=O)c1ccc2c(c1)OCO2 | 0.633% |
| NC1=NC(=O)C(Cc2cccc(Cl)c2)S1 (stereo not drawn) | -2.31% |
| CCN1CCN(c2cc3nc(C)n(Cc4ccccc4)c(=O)c3cc2NC(=O)c2ccccc2F)CC1 | -6.48% |
| CCN(CC)C(=O)CC1(c2ccccc2OC)CCOC(C(C)C)C1 (stereo not drawn) | -10.8% |
| CN(C(=O)Nc1ccc(Cl)cc1)n1cnc2ccccc2c1=O | -6.28% |
| Cc1c(-c2ccccc2)n[nH]c1C(=O)N=Nc1c(O)[nH]c2ccccc12 | 21.6% |
| O=C(c1ccco1)N1CCN(C(=O)c2cc(-c3ccccc3F)no2)CC1 | 3.2% |
| Cc1ccc2nc(-c3ccc(Br)cc3)cn2c1 | 74.4% (active) |
| CC(C)N(C(=O)Cn1cc(S(=O)(=O)CC(=O)N2CCOCC2)c2ccccc21)C(C)C | -2.24% |
| Cc1ccccc1SCC(=O)OCC(=O)N1CC(=O)Nc2ccccc21 | 4.24% |
| COc1ccccc1CNC(=O)[C@@H]1CCCN1C(=O)[C@@H]1Cc2ccccc2CN1C(=O)OC(C)(C)C | -1.1% |
| Nc1nonc1-c1noc(-c2ccc(Br)o2)n1 | -7.25% |
| Cc1cc(Nc2ccc(Br)cc2)nc2ccccc12 | -6.96% |
| Cc1ccc(S(=O)(=O)NC(=O)c2cccc(C)c2)cc1 | -5.51% |
| Cc1ccc(N2CC(C(=O)Nc3cc(Cl)ccc3-n3cncn3)CC2=O)cc1 (stereo not drawn) | 10.6% |
| CC12CCC(=O)N1C(C(=O)Nc1ccc(F)c(F)c1F)CS2 (stereo not drawn) | -5.83% |
| COc1ccc(CNc2c(CO)cnc3c2cnn3C)cc1 | 3.66% |
| CN(CC(=O)NC1CCCC1)S(=O)(=O)c1cnc[nH]1 | -8.57% |
| CCC(C)(C)c1ccc(Oc2ccc(NC(=O)COC(=O)C3=COCCO3)cc2)cc1 | -2.31% |
| Cc1cc(N=Nc2ccc3ccccc3c2)ccc1O | 95.5% (active) |
| COc1cc(/C=C2\Oc3ccc(C#Cc4ccc(O)cc4)cc3C2=O)cc(OC)c1 | 5.28% |

| Compound | inhibition |
| --- | --- |
| CCOC(=O)CSc1nnc(-c2ccc([N+](=O)[O-])cc2)o1 | 1.65% |
| N#Cc1cc([N+](=O)[O-])ccc1NC(=O)COC(=O)c1cnccn1 | -2.92% |
| COc1ccc(C2/C=C\CN(S(=O)(=O)c3cccs3)CC(=O)N2Cc2ccc(F)cc2)cc1 (stereo not drawn) | -0.424% |
| Cc1noc(C)c1COC(=O)COc1ccc(-c2ccccc2)cc1 | -5.47% |
| Cc1ccc(C(c2nnnn2CS(=O)(=O)c2ccc(C)cc2)N2CCC(C)CC2)cc1 (stereo not drawn) | 4.98% |
| CCOC(=O)c1cnc2sccn2c1=O | -2.74% |
| O=C(NC(Nc1nc2ccc([N+](=O)[O-])cc2s1)(C(F)(F)F)C(F)(F)F)c1ccccc1 | -0.974% |
| COC(=O)CSc1ncnc2c1cnn2-c1ccc(C)cc1C | 6.59% |
| Oc1c(Cl)cc(Cl)c(Cl)c1Cc1c(O)c(Cl)cc(Cl)c1Cl | 28.5% |
| COC(=O)CNC(c1ccccc1Cl)c1cc(Br)ccc1NC(=O)CCN1CCOCC1 (stereo not drawn) | -4.92% |
| COc1ccc(CNC(=O)Cc2ccc(-c3ccccc3)cc2)cc1OC | -1.75% |
| COc1cc(/C=C(\C#N)c2nc3c(s2)CC(C)CC3)ccc1O (stereo not drawn) | -4.73% |
| COc1ccc(C(=O)OCC(=O)Nc2ccc3[nH]c(=O)[nH]c3c2)c(OC)c1OC | 2.13% |
| Cn1nnnc1-c1cc(Cl)cc(Cl)c1 | 3.44% |
| COc1ccc(C2=Nc3cc(C)ccc3OC2)cc1 | 67.5% (active) |
| Cc1ccc(CNC(=O)[C@@H](NC(=O)Cc2ccccc2)C(C)C)cc1 | 2.25% |
| Cc1cccc2cc3c(N)c(C(=O)N4CCCc5ccccc54)sc3nc12 | -4.99% |
| COc1ccc(C2=NOC(COC(=O)c3ccc4ccccc4n3)C2)cc1 (stereo not drawn) | -6.73% |
| COc1ccc(C(=O)/C=C/Nc2ccccn2)cc1 | 95.5% (active) |
| O=C(O)c1ccccc1OCc1ccccc1Cl | 1.22% |
| Cc1cc(Nc2cc(N3CCN(C)CC3)nc(Sc3ccc(NC(=O)C4CC4)cc3)n2)n[nH]1 | -3.96% |
| C/C(=N\NC(=O)CC(C)C)c1c(C(F)(F)F)[nH]n(-c2nc3ccccc3s2)c1=O | 96.3% (active) |
| Clc1ccc(C=NC23CN4CN(CN(C4)C2)C3)cc1 | 8.45% |
| CCc1noc(C)c1C(=O)Nc1nc(-c2ccccc2)cs1 | -12.4% |

| Compound | inhibition |
| --- | --- |
| COC(=O)Cc1ccc(OCC(=O)NC2CCCC2)cc1 | -7.77% |
| O=C(O)c1ccc(N=NN2CCOCC2)cc1 | 1.65% |
| O=C(c1cnn(-c2ccc(Cl)cc2)c1)c1ccccc1O | 91.4% (active) |
| O=C(O)C(F)(F)C(NCc1ccccc1)c1ccccc1 (stereo not drawn) | -6.64% |
| COc1cccc(C(=O)Nc2nnc(S(=O)(=O)N(C)c3ccccc3)s2)c1 | -5.38% |
| Cc1ccc(NC(=O)CSc2nnc(CNC(=O)c3ccccc3F)o2)cc1 | 0.136% |
| COc1ccc(/C=N/Nc2ccccc2C(=O)O)cc1 | 96.1% (active) |
| Clc1ccc(-n2nnnc2-c2cnc(-c3ccccn3)nc2-c2cccs2)cc1 | -4.12% |
| CCCCSc1nnc(-c2ccc(C)cc2)o1 | 33.5% |
| COc1cc(/C=C(\C#N)c2nc3ccccc3[nH]2)ccc1O | 91.8% (active) |
| CC(=O)N1CCN(C(=O)C2(NC(=O)Nc3ccc(C)cc3)CCCCC2)CC1 | 5.59% |
| O=C(C1CCN(C2CCN(Cc3ccc4cc(F)ccc4n3)CC2)CC1)N1CCCC1 | -5.41% |
| O=C(O)CN1C(=O)CC(Cc2ccccc2)C1=O (stereo not drawn) | 4.48% |
| COc1ccc(/C=N/NC(=O)c2cc(-c3cccc(C)c3)nc3ccccc23)cc1O | 10.3% |
| COc1ccc(C(=O)COC(=O)c2ccc([N+](=O)[O-])s2)cc1OC | 61.6% (active) |
| COc1cccc(-c2nc3cc(C)ccc3o2)c1 | 96.2% (active) |
| Cc1c(Br)c([N+](=O)[O-])nn1CC(=O)N1CCN(Cc2ccccc2)CC1 | -7.38% |
| COc1cc(C(=O)OC2CCOC2=O)c([N+](=O)[O-])cc1OC (stereo not drawn) | -2.98% |
| COC(=O)C1=C(C(=O)OC)C2(OC1c1ccc(Br)cc1)C(=O)c1ccccc1C2=O (stereo not drawn) | -0.809% |
| CC(C)CN(Cc1c(O)ccc2c(=O)c(-c3ccccc3)coc12)CC(C)C | -6.97% |
| NC1=NN(c2cccc(C(=O)O)c2)C(=O)C1 | -5.54% |
| O=C(CSc1nc2ncccc2[nH]1)Nc1ccc2c(c1)OCCO2 | -1.02% |
| COc1ccc(-n2nnnc2-c2nc3ccccc3s2)cc1 | 50.3% (active) |
| Fc1ccc2nc(-c3ccccc3)nc(SCc3nnc(-c4ccccc4)o3)c2c1 | 9.5% |

| Compound | inhibition |
| --- | --- |
| O=C(/C=C/NNC(=O)c1cccc(Br)c1)c1ccccc1 | -1.09% |
| O=C(COc1ccccc1Cl)Nc1ccc(C(=O)c2ccc(C(=O)O)cc2)cc1 | 2.39% |
| COc1ccc(N2C(=O)CCC(C(=O)Nc3ccccn3)C2c2ccc(OC)c(OC)c2)cc1 (stereo not drawn) | -4.67% |
| COc1ccc(C(=O)O/N=C(\N)c2ccccn2)cc1[N+](=O)[O-] | -12% |
| Cc1ccc(C(=O)NNC(=O)c2ccc3c(c2)OCCO3)cc1 | 5.52% |
| COc1ccc(-c2cn3ccc(C)cc3n2)cc1 | 95.5% (active) |
| O=c1c2c(nc3cc(-c4cccc(Cl)c4)[nH]n13)CCCC2 | 61.8% (active) |
| COc1ccc(C(=O)Nc2ccc(F)cc2F)cc1 | 65.2% (active) |
| CC(=C/c1ccccc1)/C=N/NC(=O)c1cc(C)oc1C | 73.3% (active) |
| COc1ccc(C(=O)OCC(=O)c2ccc(C)c(S(=O)(=O)N3CCOCC3)c2)cc1OC | -6.51% |
| CCOC(=O)C1CCN(S(=O)(=O)c2ccc3c(c2)N(C)C(=O)CC(=O)N3C)CC1 | 2.4% |
| O=C(Nc1ccc(F)cc1)c1cc2c(s1)CCCC2 | 90.8% (active) |
| CC(OC(=O)c1cc2ccccc2[nH]1)C(=O)N(C)c1ccccc1 (stereo not drawn) | -8.47% |
| Cc1nc2nc(CSc3nc4ccccc4s3)cc(=O)n2[nH]1 | -14.3% |
| O=C(N/N=C/c1ccc(Cl)c(Cl)c1)c1ccc2nc[nH]c2c1 | -2.15% |
| CCCCn1c(N)c(N(CC(C)C)C(=O)C2CSC3(C)CCC(=O)N23)c(=O)[nH]c1=O (stereo not drawn) | -4.36% |
| Cc1ccc2nc(N3CCN(C(=O)c4ccco4)CC3)sc2c1 | -13.8% |
| COc1ccc(C(=O)Nc2ccc3nc(N4CCCCC4)cc(C)c3c2)cc1OC | 1.68% |
| Cc1cccc(NC(=O)Cc2ccc(Br)cc2)n1 | -12.8% |
| O=C(NCc1ccccc1Cl)C1CCCN1S(=O)(=O)c1ccc(F)cc1 (stereo not drawn) | -7.31% |
| Cc1cc(N2CCOCC2)nc(-c2ccc(Br)cc2)n1 | -13.3% |
